# ULK1 inh – inhibitors of human ULK1 kinase. AlphaScreen Atg13 phosphorylation by ULK1, luminescence. inhibition, % at 5.96 µM. 30,000 compounds, 1.9% hits. AID 1259251; in the data active = inhibition above about 43%
# Target sequence (O75385 whole entry, looked up): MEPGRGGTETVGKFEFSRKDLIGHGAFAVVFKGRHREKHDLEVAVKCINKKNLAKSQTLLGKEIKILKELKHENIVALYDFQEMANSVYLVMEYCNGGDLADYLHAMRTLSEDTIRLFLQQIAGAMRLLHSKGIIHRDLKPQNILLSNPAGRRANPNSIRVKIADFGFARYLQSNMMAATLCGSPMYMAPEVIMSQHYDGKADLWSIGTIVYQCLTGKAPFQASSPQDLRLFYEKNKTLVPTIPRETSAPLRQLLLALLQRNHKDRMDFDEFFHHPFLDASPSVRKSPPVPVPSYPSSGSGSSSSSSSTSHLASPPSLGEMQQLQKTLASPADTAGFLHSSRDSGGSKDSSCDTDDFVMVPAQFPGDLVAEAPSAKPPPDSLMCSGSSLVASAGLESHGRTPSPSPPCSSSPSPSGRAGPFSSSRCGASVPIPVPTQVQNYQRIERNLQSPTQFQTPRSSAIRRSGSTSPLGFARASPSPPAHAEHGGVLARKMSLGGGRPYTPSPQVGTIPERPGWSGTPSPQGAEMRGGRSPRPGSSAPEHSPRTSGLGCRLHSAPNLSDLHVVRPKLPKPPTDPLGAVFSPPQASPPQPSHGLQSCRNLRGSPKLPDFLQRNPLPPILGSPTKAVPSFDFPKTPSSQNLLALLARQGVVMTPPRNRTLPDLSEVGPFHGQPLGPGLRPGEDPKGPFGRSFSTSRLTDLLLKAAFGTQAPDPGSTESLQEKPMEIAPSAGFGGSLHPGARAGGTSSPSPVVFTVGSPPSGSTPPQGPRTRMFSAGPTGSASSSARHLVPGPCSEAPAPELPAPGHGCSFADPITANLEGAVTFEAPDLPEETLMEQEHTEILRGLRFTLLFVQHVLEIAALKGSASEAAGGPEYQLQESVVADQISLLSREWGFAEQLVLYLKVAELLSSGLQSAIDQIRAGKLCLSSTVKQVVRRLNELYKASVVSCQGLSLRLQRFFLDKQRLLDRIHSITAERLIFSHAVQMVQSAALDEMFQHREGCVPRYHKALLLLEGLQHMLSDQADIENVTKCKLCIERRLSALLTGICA
# ASK1 primary – human ASK1 kinase inhibition, primary screen | inhibition, % at 7.44 µM | 22,000 compounds, 0.99% hits | Q99683 | AID 1159602 | AlphaScreen MKK6 phosphorylation by ASK1, luminescence; in the data active = inhibition above about 35%
# Numbers stand for hits; n = inactive; x = not tested or not shown. Compounds with a hit are over-represented: about 2.5% of the library has one in this group of screens.
SMILES,ULK1 inh,ASK1 primary
c1ccc2[nH]c(CNc3nc(N4CCC(N5CCOCC5)CC4)nc4nc[nH]c34)nc2c1,n,n
CN(c1ncccc1CNc1cc(Nc2ccc3[nH]c(=O)oc3c2)ncc1C(F)(F)F)S(C)(=O)=O,n,n
c1cc(-n2cnc3c(Nc4ccc5c(c4)OCO5)nc(NCc4ccc5c(c4)OCO5)nc32)cs1,n,n
c1cc2cc(OC3CCNCC3)ccc2cn1,n,n
Cc1cc(NCCOc2ccccc2)nc(Nc2cccnc2)n1,n,n
CC(C)n1cnc2c(NCc3cccc(C(F)(F)F)c3)nc(Nc3ccccc3)nc21,n,n
Cc1ccc(-c2ncn(-c3ccc(Nc4nccc(-c5ccc(Cl)nc5)n4)cc3)n2)cn1,n,n
CNC(=O)c1ccccc1Nc1cc(Nc2ccc(N3CCOCC3)cc2)ncc1C(F)(F)F,90,n
COc1ccc(-c2cncc3ccc(C(=O)N[C@H](C)c4ccccc4)nc23)cc1,n,x
c1cc(N2CCOCC2)ccc1Nc1nc(NCCN2CCOCC2)c2ncn(C3CCCCC3)c2n1,n,n
CNC(=O)c1ccccc1Nc1cc(NC(=O)Cc2ccccc2)ncc1C(F)(F)F,58,n
Cn1cc(-c2ccc3cnc(Nc4ccc(-n5cnc(N6CCOCC6)n5)cc4)nc3n2)cn1,n,n
O=C(Nc1ccc(N2CCOCC2)cc1)c1cnc(NCCCN2CCCC2=O)s1,56,n
CC(=O)c1nc(Nc2ccc(-n3cnc(C)n3)cc2)ncc1Cl,n,n
CC(C)n1cnc2c(Nc3ccc(N4CCOCC4)cc3)nc(Nc3cnccn3)nc21,65,n
Fc1ccccc1-c1cc(Nc2ccncc2)nc(-c2cccnc2)n1,n,x
Cc1ncn(-c2ccc(Nc3ncc4cccc(-c5ccccn5)c4n3)cc2)n1,53,n
O=C(NCCOc1ccccc1)c1ccnc(Nc2ccc(-n3ccnc3)cc2)c1,n,n
Cc1ncn(-c2ccc(Nc3ncc4cccc(-c5cncnc5)c4n3)cc2)n1,n,n
c1cc(Nc2nccc(Nc3ccc(N4CCOCC4)cc3)n2)ccn1,n,n
c1ccc(-n2cnc3c(NCc4cccnc4)nc(Nc4cccnc4)nc32)cc1,n,n
CC(=O)c1cccc(-c2nc(NCc3ccccc3)c3[nH]cnc3n2)c1,n,n
Cc1ncn(-c2ccc(Nc3ncc(Cl)c(-c4cn[nH]c4)n3)cc2)n1,73,n
c1ccc(Oc2ccc(Nc3nc(N4CCOCC4)nc4c3ncn4-c3ccsc3)cc2)cc1,n,n
COc1cccc(CNC(=O)c2c(-c3ccccc3)c3ccc(-c4cn[nH]c4)nc3n2-c2ccccc2)c1,n,n
SMILES,ULK1 inh,ASK1 primary
CCOC(=O)c1c(-c2cnn(C)c2)ccc2cnc(Nc3ccc(-n4cnc(N5CCOCC5)n4)cc3)nc12,60,n
CN(C)CCn1c([C@@H]2COc3ccccc3O2)nc2ccc(-c3cn[nH]c3)cc21,n,n
Cc1cccc(CC(=O)Nc2cnn(-c3cccc(C(=O)Nc4ccc5c(c4)OCO5)c3)c2)c1,n,n
Cc1cnc(Nc2ccc(-n3cnc(N4CCOCC4)n3)cc2)cc1Nc1ccccc1C(N)=O,n,n
Cc1ccc(-c2ncn(-c3ccc(Nc4ncc(Cl)c(-c5cnn(C)c5)n4)cc3)n2)cn1,n,n
c1ccc(Nc2nc(NC3CC3)c3ncn(C4CCCCC4)c3n2)nc1,n,n
NC(=O)c1ccccc1Nc1cc(NC(=O)Cc2ccc(CN3CCOCC3)cc2)ncc1C(F)(F)F,63,n
O=C1CCCN1CCCNc1nc(Nc2ccncc2)nc2c1ncn2-c1ccsc1,n,n
CNC(=O)c1ccccc1Nc1cc(NC(=O)Cc2ccc(OC)cc2)ncc1C#N,n,n
CN1CCN(C(=O)c2ccc(-c3cccc(C(=O)NCc4cccnc4)n3)cc2)CC1,n,n
c1ccc(Nc2ccnc(-c3csc4ccccc34)n2)cc1,n,n
COCc1cc(C)nc(OCC(=O)N/N=C/c2ccc(-c3cccc(Cl)c3)o2)c1C#N,n,x
O=C1NC(=S)S/C1=C\c1cc2c(cc1Cl)OCO2,n,x
COc1ccc(-c2nc(C)cc(NCCN(C(C)C)C(C)C)n2)cn1,n,n
COc1cnc(Nc2ccc(N3CCOCC3)cc2)nc1-c1ccc(S(C)(=O)=O)cc1,46,n
Cc1cnc(Nc2ccc(N3CCOCC3)cc2)nc1NCc1cccnc1,n,n
CNC(=O)c1ccc2cnc(Nc3ccc(-n4cnc(N5CCOCC5)n4)cc3)nc2c1,50,n
Cn1cc(-c2ccc3cnc(Nc4ccc(-n5cnc(N6CCOCC6)n5)cc4)nc3c2C(F)(F)F)cn1,n,n
CC(=O)Nc1ccc(NC(=O)c2ccc3nc(N4CCN(Cc5ccc6c(c5)OCO6)CC4)sc3c2)cc1,n,n
CNC(=O)c1ccccc1Nc1cc(NC(=O)CCc2ccccc2)ncc1C(F)(F)F,n,n
Cn1c(=O)cc(NCc2ccccc2)n(Cc2ccccc2)c1=O,n,x
CC(C)n1cnc2c(Nc3ccc(N4CCOCC4)cc3)nc(Nc3ccc4ncccc4c3)nc21,n,n
O=C1CCCN1CCCNc1nc(Nc2ccc(-n3ccnc3)cc2)nc2nc[nH]c12,58,n
CC(C)n1cnc2c(NCc3nc4ccccc4[nH]3)nc(Nc3ccc4ncccc4c3)nc21,45,n
Cc1cnc(Nc2ccccc2)nc1NCCN(C(C)C)C(C)C,n,n
SMILES,ULK1 inh,ASK1 primary
COc1ccc(CCNC(=O)c2ccnc(Cl)c2)cc1,n,n
CC(=O)Nc1ccc(Nc2nc(Nc3ccc(N4CCOCC4)cc3)nc3c2ncn3C(C)C)cc1,n,n
NC(=O)c1ccccc1Nc1cc(NC(=O)Cc2ccc(CN3CCOCC3)cc2)ncc1Cl,n,n
CC(C)n1cnc2c(Nc3ccc(N4CCOCC4)cc3)nc(Nc3ccccc3)nc21,56,n
COc1ccc(-c2cc(C(=O)NCCN(C(C)C)C(C)C)ccn2)cn1,n,n
COc1nc(NCc2cccc(C(F)(F)F)c2)nc(-c2c(C)noc2C)n1,n,n
CC(=O)c1cccc(-c2ccc(C(=O)NCCCN3CCCC3=O)s2)c1,n,n
C=CCOCCOc1cc(-c2cn[nH]c2)ccc1NC(=O)C1COc2ccc(OC)cc2C1 (centres undefined),n,69
Cc1cccc(NC(=O)c2cccc(-n3cc(NC(=O)Cc4cccc5ccccc45)cn3)c2)c1,n,n
CC(C)n1cnc2c(Nc3ccccc3)nc(Nc3ccc(-n4ccnc4)cc3)nc21,56,n
COc1cc(N2CCOCC2)ccc1Nc1cc(Nc2ccccc2-c2ncco2)c(C(F)(F)F)cn1,n,n
c1cn(-c2ccc(Nc3nc(Nc4ccc(N5CCOCC5)cc4)c4ncn(-c5ccsc5)c4n3)cc2)cn1,46,n
Nc1cccc(-c2nc(NCc3cccnc3)c3[nH]cnc3n2)c1,69,n
N#Cc1cc(-c2ccnc(Nc3ccc(N4CCCCC4)cc3)n2)cc(N2CCOCC2)c1,n,n
COc1ccc(CCNc2nc(-c3ccc(C(=O)NC4CC4)cc3)nc3c2ncn3-c2ccsc2)cc1,n,n
CC(C)N1CCN(c2ncn(-c3ccc(Nc4ncc5ccc(-c6cnn(C)c6)c(Cl)c5n4)cc3)n2)CC1,91,n
CN(C)C(=O)C(=O)c1c[nH]c2ccc(Nc3cc(Nc4ccccn4)c(C(F)(F)F)cn3)cc12,45,n
CC(C)n1cnc2c(Nc3ccc4c(c3)OCO4)nc(Nc3cnccn3)nc21,49,n
c1cc(Nc2nccc(Nc3ccc(N4CCOCC4)cc3)n2)ncn1,79,n
CCNc1nc(Nc2cc(OC)c(OC)c(OC)c2)c2[nH]cnc2n1,n,n
CCN(CC)c1nc(Nc2ccccc2)nc(N2CCN(Cc3ccc4c(c3)OCO4)CC2)n1,n,n
COc1cc(NC(=O)C2CCN(c3ccc(Nc4ccc(-n5ccnc5)cc4)nn3)CC2)cc(OC)c1OC,n,n

# Assay outcomes deposited in PubChem by The Scripps Research Institute Molecular Screening Center.
